experiment: small-molecule microarray binders of probe aShh, primary screen, biochemical, biotinylated probe, 635/667 nm fluorescence (AID 1114); conditions: higher = more signal;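 further: probe is biotin-labelled aShh protein from a stem cell growth factor screen; measures binding of labelled protein to compounds printed on the slide; score merges feature fluorescence at 667 nm with signal-to-noise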

Compound	composite z-score
CC(C)c1ccc(NN2C(C(O)c3ccc(N(C)C)cc3)C=CC3C(=O)N(c4ccccc4)C(=O)C32)cc1 (centres undefined)	0.13
CC(C)NC(=O)[C@@H]1c2ccccc2C(=O)N(Cc2ccccc2)[C@H]1c1ccc(CO)cc1	-0.214
CCOC(=O)C[C@H]1[C@H](OC(=O)c2ccccc2-c2ccccc2)[C@@H](NC(=O)Cc2ccc(OC)cc2)c2cc(OCCCO)ccc2N1C(=O)c1ccccc1	-0.327
Cc1ccc(S[C@]2(C(=O)O)CC(=O)N(C3Cc4ccccc4C3)[C@@H]2c2ccc(CO)cc2I)cc1	-0.156
CC(C)(C)OC(=O)CC[C@@]1(C(=O)NCCN2CCOCC2)N=C(c2ccc(OCCCO)cc2)O[C@@H]1c1ccccc1	-0.138
CCCN1C(=O)[C@@]2(CCC(=O)OC(C)(C)C)N=C(c3ccc(OCCCO)cc3)O[C@H]2c2ccccc21	-0.0866
COCCOC(=O)N1C(=O)[C@@]2(c3cc(C#CCC(C(=O)OC)C(=O)OC)ccc31)[C@H](c1ccc(O)cc1)N1[C@H](c3ccccc3)[C@H](c3ccccc3)OC(=O)[C@H]1[C@@H]2C(N)=O	0.0469
N#Cc1ccc(NN2C(C(O)c3ccc([N+](=O)[O-])cc3)C=CC3C(=O)N(c4ccccc4)C(=O)C32)cc1 (centres undefined)	0.935
COCC(=C=CC[C@H](O)c1ccc(OCCO)cc1)C[C@H](O)c1cc(Cl)cc(Cl)c1O	0.678
CCOC(=O)C1=CC[C@@H](c2ccccc2)N(S(=O)(=O)c2ccc(C)cc2)[C@H]1C(=O)OCC	0.77
CCCCCN1CC=CC23O[C@@H]4C=CCOC(=O)[C@@H]4[C@H]2C(=O)N(CCCO)[C@@H]3C1=O (some centres undefined)	-0.0709
C[C@]1(C(=O)NCc2ccccc2)c2ccccc2C(=O)N(Cc2cc(F)cc(C(F)(F)F)c2)[C@H]1c1ccc(CO)cc1	0.0469
COc1ccc(C(O)C2C=CC3C(=O)NC(=O)C3N2Nc2ccccn2)cc1OCc1ccccc1 (centres undefined)	-0.0886
C=C(CCCC)C(=O)CC[C@H](OC(=O)c1cccnc1)c1cccc(OCCO)c1	-0.0035
O=C1OCCC/C=C\[C@H]2OC34C=CCN(Cn5nnc6ccccc65)C(=O)[C@H]3N(CCCCCO)C(=O)[C@@H]4C12 (some centres undefined)	-0.0035
CC(C)CNC(=O)[C@@H]1c2ccccc2C(=O)N(Cc2cc(C(F)(F)F)cc(C(F)(F)F)c2)[C@H]1c1ccc(CO)cc1	-0.155
CC(C)(C)N1CC=CC23O[C@@H]4C=CCOC(=O)[C@@H]4[C@H]2C(=O)N(CCCCCO)[C@@H]3C1=O (some centres undefined)	-0.221
CCOC(=O)C[C@H]1[C@H](OC(=O)c2ccc(-c3ccccc3)cc2)[C@@H](NC(=O)Cc2ccc(OC)cc2)c2cc(OCCCO)ccc2N1C(=O)c1ccc2ccccc2n1	-0.282
COCCOC(=O)N1C(=O)[C@@]2(c3cc(C#CCNC(N)=O)ccc31)[C@H](c1ccc(O)cc1)N1[C@H](c3ccccc3)[C@H](c3ccccc3)OC(=O)[C@H]1[C@@H]2C(=O)Nc1nc2ccccc2s1	-0.0626
COc1ccc(C#Cc2ccc3c(c2)[C@]2(C(=O)N3)[C@H](C(=O)NC[C@H](O)c3ccccc3)[C@H]3C(=O)O[C@H](c4ccccc4)[C@H](c4ccccc4)N3[C@@H]2c2ccc(OCCO)cc2)cc1	0.327
O=C1OCCC=C[C@H]2OC34C=CCN(Cc5ccccc5)C(=O)[C@H]3N(CCCO)C(=O)[C@@H]4C12 (some centres undefined)	-0.206
COC(=O)[C@@]1(Cc2ccccc2)N=C(c2ccc(OCCCO)cc2)O[C@H]1c1ccccc1N=[N+]=[N-]	0.297
COc1ccc(NN2C(C(O)c3ccc(OC)c(OCc4ccccc4)c3)C=CC3C(=O)N(C4CCCCC4)C(=O)C32)cc1 (centres undefined)	0.213
C=CCC(OC(C)=O)[C@@H]1[C@@H](N(Cc2cccc3ccccc23)C(=O)c2cccc3ccccc23)c2cc(OCCCO)ccc2N1C(=O)c1ccc2ccccc2n1 (some centres undefined)	-0.138
CC(C)CNC(=O)[C@@]1(c2ccc([N+](=O)[O-])cc2)CC(=O)N(CC23CC4CC(CC(C4)C2)C3)[C@@H]1c1ccc(CO)cc1I	-0.0685
Cc1ccc(S[C@]2(C(=O)NCC(C)C)CC(=O)N(Cc3ccccc3Cl)[C@@H]2c2ccc(CO)cc2)cc1	-0.181
[N-]=[N+]=NCc1ccccc1C[C@]1(C(=O)O)N=C(c2ccc(OCCCO)cc2)O[C@H]1c1ccccc1	-0.0626
Cc1ccccc1C(O)C1C=CC2C(=O)N(C)C(=O)C2N1Nc1ccccc1 (centres undefined)	-0.0289
O=C1O[C@H](c2ccccc2)[C@H](c2ccccc2)N2[C@H]1[C@@H](C(=O)N1CCN(c3ncccn3)CC1)[C@]1(C(=O)Nc3ccccc31)[C@H]2c1ccc(OCCO)cc1	-0.0578

Reference: PubChem BioAssay
